Data on eight compounds can be found in PubChem BioAssay (Tox21).

The nature of assay [1]: A CellTox Green Cytotoxicity Assay to monitor cytotoxicity in HEK293 cells - 32 hour (AID 1224881). Further: nearly all actives have a fitted effect of over 40% in size. A digest of the protocol:
(§1)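 Tox21 screen in HEK293: membrane-impermeant cyanine dye fluoresces on binding dead-cell DNA; compound pinned 5 h post-seeding, plates held at 37 C, signal read repeatedly through 40 h.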

The nature of assay [2]: A CellTox Green Cytotoxicity Assay to monitor cytotoxicity in HepG2 cells - 0 hour (AID 1224882). Further: nearly all actives have a fitted effect of over 35% in size. A digest of the protocol:
(§2)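 Measurements at 0, 8, 16, 24, 32 and 40 h of treatment captured CellTox Green fluorescence in HepG2 cells that had been co-plated with reagent and preincubated 5 h at 37 C/5% CO2.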

Assay [3] can be described thus: A CellTox Green Cytotoxicity Assay to monitor cytotoxicity in HepG2 cells - 32 hour (AID 1224883). Further: nearly all actives have a fitted effect of over 50% in size. The method, boiled down:
as §2

A short description of assay [4]: A CellTox Green Cytotoxicity Assay to monitor cytotoxicity in HEK293 cells - 8 hour (AID 1224884). Further: nearly all actives have a fitted effect of over 35% in size. The method, boiled down: as §1
The nature of assay [5]: qHTS RealTime-Glo MT Cell Viability Assay in HepG2 cells - 16 hour (AID 1224885). Further: nearly all actives have a fitted effect of over 50% in size. The method, boiled down:
(§3)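 Real-time, nonlytic viability: 600 HepG2 cells/well mixed with NanoLuc enzyme plus prosubstrate; 5 h settle, compound (DMSO) added by pintool; luminescence monitored over 40 h at 37 C.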
On the technique in general: In qHTS, concentration-response curves come from the screen itself.

A short description of assay [6]: qHTS RealTime-Glo MT Cell Viability Assay in HEK293 cells - 24 hour (AID 1224886). Further: top concentration of the series differs between compounds; nearly all actives have a fitted effect of over 50% in size. A digest of the protocol:
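Cells + reagent dispensed (600 cells/well, HEK293) → 5 h at 37 C/5% CO2 → 23 nL compound in DMSO pinned → 40 h at 37 C → luminescence read at 0, 8, 16, 24, 32, 40 h.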

Assay [7] in a line: qHTS RealTime-Glo MT Cell Viability Assay in HEK293 cells - 8 hour (AID 1224887). Further: top concentration of the series differs between compounds; nearly all actives have a fitted effect of over 50% in size. A digest of the protocol: (§4)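 HEK293 + NanoLuc + prosubstrate, 600 cells/well; 5 h, 37 C/5% CO2; compound 23 nL in DMSO by pintool; 37 C; luminescence read at 0, 8, 16, 24, 32 and 40 h time points.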
A short description of assay [8]: A CellTox Green Cytotoxicity Assay to monitor cytotoxicity in HEK293 cells - 16 hour (AID 1224888). Further: nearly all actives have a fitted effect of over 35% in size. A digest of the protocol: as §1
Assay [9] is described as follows: qHTS RealTime-Glo MT Cell Viability Assay in HepG2 cells - 0 hour (AID 1224889). Further: nearly all actives have a fitted effect of over 50% in size. A digest of the protocol:
as §3

Assay [10] can be described thus: A CellTox Green Cytotoxicity Assay to monitor cytotoxicity in HepG2 cells - 8 hour (AID 1224890). Further: nearly all actives have a fitted effect of over 45% in size. The method, boiled down:
as §2

A short description of assay [11]: qHTS assay to identify small molecule antagonists of the estrogen receptor alpha (ER-alpha) signaling pathway using the BG1 cell line in the presence of 0.1 nM 17-beta-estradiol - cell viability counter screen (AID 1259241). Further: nearly all actives have a fitted effect of over 40% in size. The method, boiled down: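 Estradiol-stimulated (0.1 nM) VM7Luc4E2 cells exposed to compounds 22 hr; viability measured by fluorescence of cleaved CellTiter-Fluor substrate after 30 min.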

Assay [12] is described as follows: qHTS assay to identify small molecule antagonists of the androgen receptor (AR) signaling pathway using the MDA cell line in the presence of 0.5 nM R1881 - cell viability counter screen (AID 1259242). Further: nearly all actives have a fitted effect of over 45% in size. The method, boiled down: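 Concentration-response screen of compounds for toxicity in MDA-kb2 reporter cells: 16 hr at 37C with 0.5 nM R1881, endpoint live-cell protease fluorescence measured in the reporter wells.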

Assay [13] addresses Androgen receptor (Homo sapiens) (UniProt P10275). The assay is described as follows: qHTS assay to identify small molecule antagonists of the androgen receptor (AR) signaling pathway using the MDA cell line in the presence of 0.5 nM R1881 (AID 1259243). Further: nearly all actives have a fitted effect of over 50% in size. A digest of the protocol:
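With R1881 held at 0.5 nM (final), compound effects on MMTV-luciferase expression in MDA-kb2 cells were scored by luminescence after a 16 hr, 37C incubation.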

Assay [14] addresses Estrogen receptor (Homo sapiens) (UniProt P03372). The assay is described as follows: qHTS assay to identify small molecule antagonists of the estrogen receptor alpha (ER-alpha) signaling pathway using the BG1 cell line in the presence of 0.1 nM 17-beta-estradiol (AID 1259244). Further: nearly all actives have a fitted effect of over 50% in size. The method, boiled down:
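Compounds were tested against 0.1 nM (final) 17beta-estradiol in VM7Luc4E2 cells, which express full-length ER-alpha and an ERE-luciferase reporter; luminescence was recorded following 22 h exposure.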

Assay [15] in a line: qHTS assay to identify small molecule HDAC inhibitors (AID 1259364).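 Further: wild-type HCT-116 cells with endogenous class I/II HDAC activity; top concentration of the series differs between compounds; nearly all actives have a fitted effect of over 45% in size.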 The method, boiled down:
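Screening used wild-type human colon HCT-116 cells incubated overnight, dosed with compounds for 2 hours, and assayed with a homogeneous luminogenic HDAC I/II reagent for 30 minutes at room temperature.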

Assay [16] can be described thus: qHTS assay to identify small molecule HDAC inhibitors - cell viability counter screen (AID 1259365). A digest of the protocol: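 After overnight seeding at 1,500 cells per well, wild-type HCT-116 cultures took up compounds in DMSO for 2hr at 37 C. Viable cell content came from luminescence with CellTiter-Glo.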
Assay [17] in a line: qHTS assay to identify small molecule antagonists of the sonic hedgehog signaling (Shh) pathway - cell viability counter screen (AID 1259367). Further: nearly all actives have a fitted effect of over 55% in size. Further: potency means the concentration at half of the fitted maximal effect. A digest of the protocol: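 Tox21 library chemicals were tested on a Gli1-Luc NIH/3T3 clone (2,000 cells/well) stimulated by conditioned medium; viability was quantified as fluorescence from CellTiter-Fluor reagent added at 23 hr.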

Assay [18] can be described thus: qHTS RealTime-Glo MT Cell Viability Assay in HEK293 cells - 0 hour (AID 1224880). Further: top concentration of the series differs between compounds; nearly all actives have a fitted effect of over 45% in size. A digest of the protocol: as §4
Assay [19] is described as follows: qHTS assay to identify small molecule agonists of the sonic hedgehog signaling (Shh) pathway - cell viability counter screen (AID 1259366). Further: nearly all actives have a fitted effect of over 50% in size. Further: potency means the concentration at half of the fitted maximal effect. The method, boiled down:
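Same-well cytotoxicity read. Gli1-Luc reporter 3T3 cells; compounds 24hr, 37C/5% CO2; CellTiter-Fluor fluorescence.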

Unmarked numbers belong to inactive results. Inconclusive results are not listed. Calls of active or inactive are those of the source. The call rests on the fitted dose curve; in most records, active means well fitted curve in the direction sought with a large enough effect in the repeat runs; inconclusive means weak or mixed curves; inactive means no such curve, though single readings can be large; an effect the other way counts as inactive or inconclusive.
On the % scale 0 is the no-effect control and ±100 the full control effect.

Androgen receptor (Homo sapiens), sequence (P10275 whole entry, looked up): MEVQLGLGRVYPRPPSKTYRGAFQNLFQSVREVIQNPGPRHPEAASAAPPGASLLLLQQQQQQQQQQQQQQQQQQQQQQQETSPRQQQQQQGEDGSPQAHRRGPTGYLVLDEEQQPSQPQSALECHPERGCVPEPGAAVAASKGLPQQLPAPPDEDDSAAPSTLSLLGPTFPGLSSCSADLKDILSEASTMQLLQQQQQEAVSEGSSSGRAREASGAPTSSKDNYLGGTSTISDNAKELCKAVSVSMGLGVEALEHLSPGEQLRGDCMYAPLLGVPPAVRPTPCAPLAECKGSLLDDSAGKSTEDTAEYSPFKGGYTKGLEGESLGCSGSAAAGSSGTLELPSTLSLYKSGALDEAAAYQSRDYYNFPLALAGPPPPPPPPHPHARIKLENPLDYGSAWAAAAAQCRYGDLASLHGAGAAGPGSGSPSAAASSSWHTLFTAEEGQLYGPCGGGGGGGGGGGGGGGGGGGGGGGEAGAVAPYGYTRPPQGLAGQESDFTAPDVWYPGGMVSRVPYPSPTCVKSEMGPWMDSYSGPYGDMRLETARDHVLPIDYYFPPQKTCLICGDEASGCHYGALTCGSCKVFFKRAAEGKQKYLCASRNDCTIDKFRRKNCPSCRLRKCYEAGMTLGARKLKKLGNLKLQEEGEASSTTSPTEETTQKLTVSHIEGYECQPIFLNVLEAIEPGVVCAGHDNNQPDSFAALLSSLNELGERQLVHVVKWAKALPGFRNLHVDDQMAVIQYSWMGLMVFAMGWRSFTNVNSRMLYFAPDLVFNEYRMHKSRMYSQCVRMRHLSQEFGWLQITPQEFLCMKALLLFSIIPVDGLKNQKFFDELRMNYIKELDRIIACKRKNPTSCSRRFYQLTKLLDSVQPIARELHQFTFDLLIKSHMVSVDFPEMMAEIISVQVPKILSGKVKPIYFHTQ
Estrogen receptor (Homo sapiens), sequence (P03372 whole entry, looked up): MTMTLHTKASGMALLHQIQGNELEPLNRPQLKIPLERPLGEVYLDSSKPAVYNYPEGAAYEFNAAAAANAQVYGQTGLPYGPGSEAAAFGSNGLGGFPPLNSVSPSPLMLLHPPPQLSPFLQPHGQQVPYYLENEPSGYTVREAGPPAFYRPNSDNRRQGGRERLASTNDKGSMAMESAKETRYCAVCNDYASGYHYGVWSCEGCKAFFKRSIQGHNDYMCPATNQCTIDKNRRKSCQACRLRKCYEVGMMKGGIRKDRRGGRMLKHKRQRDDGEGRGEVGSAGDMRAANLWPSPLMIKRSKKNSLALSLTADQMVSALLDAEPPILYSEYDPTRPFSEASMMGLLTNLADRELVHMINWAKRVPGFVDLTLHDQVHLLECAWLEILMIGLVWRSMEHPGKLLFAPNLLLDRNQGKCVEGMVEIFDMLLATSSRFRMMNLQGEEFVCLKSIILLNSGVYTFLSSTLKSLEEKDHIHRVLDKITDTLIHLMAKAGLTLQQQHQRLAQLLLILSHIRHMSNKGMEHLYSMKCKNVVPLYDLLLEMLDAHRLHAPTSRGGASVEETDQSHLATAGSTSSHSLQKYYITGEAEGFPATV

Turning to `[O-][Br+2]([O-])O`, the Potency result in assay [1], in assay [3], in assay [4], in assay [5], in assay [6] and in assay [7] was “inactive” each time. The Potency result in [8], in assay [10], in assay [12], in [13], in [14] and in assay [15] was “inactive” throughout. In addition, in [17], the Potency result was “inactive”. For the same compound, the call in assay [2], in [9], in assay [11] and in [16] was inactive.

As to `Cn1c(N)nc2c3cccnc3ccc21`, the call in assay [18], in assay [9] and in assay [16] was inactive. The Potency entry in assay [3], in [4], in assay [5], in assay [6], in assay [7] and in assay [10] was “inactive” each time. Moreover, the Potency result in [12], in assay [14] and in [15] was “inactive” in each case. Besides, the Potency in [19] and in assay [17] was 26 µM (active) throughout.

As to `Cc1cc(OC(=O)N(C)C)nn1C(=O)N(C)C`, the compound was classed as inactive in assay [18], in assay [2], in [9], in assay [11] and in [16]. Also, the Potency result in [3], in assay [4], in [5], in [6], in assay [7] and in assay [8] was “inactive” each time. Further, the Potency result in [12], in assay [14], in assay [15] and in assay [19] was “inactive” throughout.

In the case of `CCN1CCCC1CNC(=O)C(O)(c1ccccc1)c1ccccc1` (centres undefined), the result in assay [18], in assay [9], in assay [11] and in assay [16] was inactive. Besides, the Potency result in assay [4], in assay [5], in assay [6], in assay [7], in assay [8] and in assay [10] was “inactive” throughout. Further, the Potency result in assay [12], in assay [15], in assay [19] and in [17] was “inactive” throughout.

With `COc1ccccc1OC`, the call in assay [18], in assay [9], in [11] and in [16] was inactive. Further, the Potency entry in [3], in [4], in assay [5], in [6], in assay [8] and in [10] was “inactive” each time. For the same compound, the Potency result in assay [12], in [14], in [19] and in assay [17] was “inactive” each time.

As for `CCCCCCCCBr`, the result in assay [18], in assay [2], in [9], in assay [11] and in assay [16] was inactive. The Potency result in assay [3], in [4], in assay [5], in assay [6], in [7] and in assay [8] was “inactive” each time. Also, the Potency result in assay [10], in [12], in [15], in assay [19] and in [17] was “inactive” throughout.

Consider `Clc1cc2c(cc1Cl)Oc1cc(Cl)c(Cl)cc1O2`, for which the activity change, negative = cytotoxicity in assay [18] was -12.5% [at 0.29 µM]; in assay [9], 7.93% [at 0.29 µM]; in assay [11], -0.812% [at 0.349 µM]; in assay [16], 6.76% [at 0.349 µM]. The cytotoxicity in assay [2] was -1.33% [at 0.29 µM]. The cytotoxicity increase in [3] is 4.82% [at 0.29 µM]; in assay [4], -18.7% [at 0.29 µM]; in assay [10] it was -6.05% [at 0.29 µM]. For the same compound, the activity change, negative = cytotoxic in assay [5] is 2.3% [at 0.29 µM]. For the same compound, the viability change, negative = cytotoxic was -3.69% [at 0.349 µM] in assay [12] and -1.46% [at 0.349 µM] in assay [19]. Further, the activity, negative = inhibition in assay [13] was 16.7% [at 0.349 µM]. The activity change, negative = inhibition in assay [15] is 0.908% [at 0.349 µM].

For `COc1ccc(C=O)cc1O`, the call in assay [18], in assay [2], in assay [9], in assay [11] and in assay [16] was inactive. The Potency entry in [3], in assay [5], in assay [6], in [7], in assay [8] and in [10] was “inactive” throughout. The Potency result in assay [12], in assay [13], in [14], in assay [15] and in assay [19] was “inactive” in each case.
